The text below walks through data of a collection of fitness landscapes (doi:10.1016/j.celrep.2020.107928).

B1: Caulobacter ParB omega fusion; a variant is named by its letters at X, in order, B8GW30 (parent)
chain: MESVVVGEPGMSEGRRGLGRGLSALLGEVDAAPAQAPGEQLGGSREAPIEILQRNPDQPRRTFREEDLEDLSNSIREKGVLQPILVRPSPDTAGEYQIVAGERAWRAAQRAGLKTVPIMVRELDDLAVLEIGIIENVQRADLNVLEEALSYKVLMEKFERTQENIAQTIGKSXSHVANXMRLLXLPDEVQSYLVSGELTAXHARAIAAAADPVALAKQIIEGGLSVRETEALARKAPNLSAGKSKGGRPPRVKDTDTQALESDLSSVLGLDVSIDHRGSTGTLTITYATLEQLDDLCNRLTRGI

Whole data set: some 81,000 sequences, median “one-hybrid fitness for binding parS DNA” near -0.17, cut for the highest 2% near 0.51. What follows is part of a selection rich in the highest values, with near analogues and random picks from the rest.

Variants of B1 are the subject of this assay. Briefly: one-hybrid fitness for binding parS DNA (scaled: cognate 1, non-cognate 0); higher = stronger binding. The following applies: with parS DNA site. An outline of the steps:
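Pre- and post-selection plasmids were Illumina-sequenced, three replicate libraries were pooled, and any variant with under 10 reads was removed. The libraries were Caulobacter ParB with four specificity codons randomised, selected in E. coli USO through a HIS3 reporter whose site is 19 bp from the promoter. Cells grew 48 hours at 37°C on M9 without histidine, with 0.1 mM IPTG and 5 mM 3-AT. Fitness is the log change in variant-to-wild-type read ratio, rescaled against cognate and non-cognate.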
On to HNSL, for which the “one-hybrid fitness for binding parS DNA” value is at most 0.2.
Under FLAG stands at most 0.2; under RRQE, at most 0.2.
In the case of SFER it was at most 0.2; in that of HAWC, at most 0.2; in that of PTHS, at most 0.2.
On to RYFA, for which the “one-hybrid fitness for binding parS DNA” value stood at 0.573.
In the case of NYFA it was at most 0.2; in that of PYFA, at most 0.2.
As for RYAA, the “one-hybrid fitness for binding parS DNA” value stood at 0.559.
Under NNWM stands at most 0.2.
Consider DTAQ, for which the “one-hybrid fitness for binding parS DNA” value is at most 0.2.
Under AYES stands at most 0.2.
Turning to PDYS, the “one-hybrid fitness for binding parS DNA” value is at most 0.2.
Under LGYC stands at most 0.2; under PVSM, at most 0.2; under RIVA, 0.585.
On to NIVA, for which the “one-hybrid fitness for binding parS DNA” value is at most 0.2.
As for RIKA, the “one-hybrid fitness for binding parS DNA” value was 0.745.
In the case of YQPY it was at most 0.2; in that of GEYG, at most 0.2; in that of TWSS, at most 0.2.
Under LCRP stands at most 0.2; under RKDH, 0.231; under RKNG, 0.907.
In the case of RKNQ it was at most 0.2; in that of RKDN, 0.329.
Take RKNR: the “one-hybrid fitness for binding parS DNA” value was at most 0.2.
Under RKDG stands 0.939.
Under TSWS stands at most 0.2; under KARL, at most 0.2; under PVGS, at most 0.2.
In the case of QVWC it was at most 0.2.
Consider RHAY, for which the “one-hybrid fitness for binding parS DNA” value came out at 0.403.
In the case of RHFN it was 0.319; in that of RHFP, at most 0.2; in that of RHAT, 0.865.
Under RHAM stands 0.28; under RHFT, 0.707.
In the case of HWFS, the “one-hybrid fitness for binding parS DNA” value is at most 0.2.
In the case of RPMV it was at most 0.2; in that of ETTA, at most 0.2.
In the case of SPEG it was at most 0.2.
Under RSSN stands 0.436.
RPSC: the “one-hybrid fitness for binding parS DNA” value was at most 0.2.
In the case of RCSC it was 0.961; in that of RSSC, 0.966; in that of RSSH, at most 0.2.
For the variant RESC, the “one-hybrid fitness for binding parS DNA” value worked out at 0.215.
Under TKKI stands at most 0.2.
Under QGCC stands at most 0.2; under LEMT, at most 0.2; under CTGE, at most 0.2.
Under VMPA stands at most 0.2; under NSSL, at most 0.2.
Regarding RLID, the “one-hybrid fitness for binding parS DNA” value is at most 0.2.
As to RLIT, the “one-hybrid fitness for binding parS DNA” value came out at 0.795.
In the case of RLPQ it was at most 0.2; in that of RLPK, at most 0.2.
Under RLPT stands 0.58.
Under RLIH stands 0.21; under TGTF, at most 0.2; under DRTR, at most 0.2.
As to QHDH, the “one-hybrid fitness for binding parS DNA” value was at most 0.2.
In the case of KIRG it was at most 0.2.
Under MVRP stands at most 0.2; under RAAK, at most 0.2.
In the case of RAFT it was 0.847.
As for RAAF, the “one-hybrid fitness for binding parS DNA” value was found to be 0.242.
Under RAAT stands 0.909; under RAFH, 0.204; under RAFD, at most 0.2.
In the case of CANR it was at most 0.2; in that of WEPV, at most 0.2; in that of HEHL, at most 0.2.
In the case of CTTW it was at most 0.2; in that of FEAS, at most 0.2; in that of DTFA, at most 0.2.
For the variant DTAA, the “one-hybrid fitness for binding parS DNA” value is at most 0.2.
RTAA: the “one-hybrid fitness for binding parS DNA” value was found to be 0.579.
Take RTFA: the “one-hybrid fitness for binding parS DNA” value came out at 0.592.
Under QTHE stands at most 0.2.
In the case of PSQT it was at most 0.2; in that of QCPA, at most 0.2.
